Six compounds from PubChem BioAssay (NCI) can be followed below.

Holding throughout (assay): NCI-60 one-dose screen, 48 h (100 = growth as untreated, 0 = no growth, -100 = all killed)
Settings in all cases: 10 µM unless noted

In experiment [1] the test system is HCT-15 colon.
Experiment [2] concerns HT29 colon.
Experiment [3] concerns SNB-75 CNS.
Experiment [4] deals with SNB-19 CNS.
In experiment [5] the test system is U251 CNS.
For experiment [6], the system named is PC-3 prostate.
The test system of experiment [7] is SK-MEL-5 melanoma.
Experiment [8] relates to UACC-62 melanoma.
Experiment [9] deals with LOX IMVI melanoma.
For experiment [10], the system named is SK-MEL-28 melanoma.
The subject of experiment [11] is EKVX NSCLC.
Experiment [12] has as its system SN12C renal.
Experiment [13] concerns UO-31 renal.
Experiment [14] relates to TK-10 renal.
Experiment [15] concerns ACHN renal.
The subject of experiment [16] is CAKI-1 renal.
In experiment [17] the test system is CCRF-CEM leukemia.
The test system of experiment [18] is MOLT-4 leukemia.
Experiment [19] concerns A498 renal.

Compounds without any hit were thinned out: in the full panel of roughly 83,000, 20% have a hit.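 Single-concentration screen, 48 h exposure, 96-well plates. Endpoint: percent growth. Below 10 = active.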 Unmarked numbers belong to inactive results. Active and inactive are the calls of the source.

For the compound `O=C1C=CC2(NN=C(c3ccccc3)N2c2ccc(Cl)cc2)c2cccc(O)c21` (configuration not stated), the growth in [1] is 18.7%; in experiment [2] it was 73%; in experiment [3], 33.1%; in experiment [4], 34.8%; in experiment [5], 18.1%; in experiment [6] it was 39.1%. Moreover, the growth in experiment [7] is -70.2% (active); in experiment [8], -33.1% (active); in [9], 2.09% (active); in experiment [10] it was 52.6%; in experiment [11], 75.1%; in experiment [12], 26.4%. The growth in experiment [13] was 28.2%; in [14], 100%; in [15] it was 61.1%; in experiment [16] it was 84%; in experiment [17], 83.1%; in [18], 61.8%.

For `Cc1ccccc1N1C(c2ccccc2)=NNC12C=CC(=O)C=C2Cl` (configuration not stated), the growth in experiment [1] is 108%; in experiment [2], 96.2%; in experiment [3] it was 96.3%; in experiment [4] it was 106%; in experiment [5] it was 94.2%; in experiment [6] it was 96.2%. For the same compound, the growth in [7] was 115%; in experiment [8], 98.1%; in experiment [9], 98.7%; in experiment [10], 101%; in [11] it was 111%; in experiment [12], 96.3%. In addition, the growth is 88.8% in experiment [13]; 109% in experiment [14]; 100% in experiment [15]; 105% in experiment [16]; 109% in experiment [19]; 101% in experiment [17]. Besides, the growth in experiment [18] is 94.7%.

Regarding `Nc1ncnc2c1c(-c1cccc(OCc3ccccc3)c1)cn2C1CC(CN2CCC2)C1` (configuration not stated), the growth in [1] is 10.1%; in experiment [2], -39.8% (active); in experiment [3], -28.7% (active); in experiment [4], 32.1%; in [5] it was -17.9% (active); in experiment [6], 27.4%. The growth is -96.7% (active) in [7]; -55.9% (active) in experiment [8]; -75% (active) in experiment [9]; -69.6% (active) in experiment [10]; 30.1% in experiment [11]; 35.5% in experiment [12]. For the same compound, the growth was -66.6% (active) in experiment [13]; 28.4% in experiment [14]; 18.7% in [15]; 7.5% (active) in [16]; 5.52% (active) in experiment [17]; -14.5% (active) in [18].

With `COC(=O)[C@H](C)NC(=O)[C@@H](OC)[C@@H]1Cc2cc3cc(OC4CC(OC5CC(O)C(O)C(C)O5)C(O)C(C)O4)c(C)c(O)c3c(O)c2C(=O)[C@H]1OC1CC(OC2CC(OC3CC(C)(O)C(O)C(C)O3)C(O)C(C)O2)C(O)C(C)O1` (some centres not stated), the growth in experiment [1] is 19.3%; in experiment [2], 3.99% (active); in experiment [3], -63.8% (active); in [4], 8.48% (active); in experiment [5] it was 7.45% (active); in [6], 8.21% (active). Further, the growth is -67.4% (active) in experiment [7]; -52.8% (active) in experiment [8]; -27.4% (active) in [9]; -37.7% (active) in experiment [10]; 21.9% in experiment [11]; 11.5% in [12]. For the same compound, the growth in experiment [13] was 5.72% (active); in experiment [14], 13.1%; in experiment [15] it was -1.98% (active); in experiment [16], 27.5%; in [19] it was -66.5% (active); in experiment [17] it was 14.5%. For the same compound, the growth in [18] was 0.969% (active).

With `Cc1cc(C(=O)Nc2cc(Oc3ccc4nc(NC(=O)C5CC5)cn4n3)ccc2C)n(C)n1`, the growth in [1] was 44.1%; in experiment [2], 4.61% (active); in experiment [3] it was 7.99% (active); in experiment [4], 33.5%; in [5], 13.3%; in [6], 49.8%. Moreover, the growth in experiment [7] was 23.6%; in [8], -16.9% (active); in experiment [9], -20.1% (active); in experiment [10] it was 0.461% (active); in experiment [11], 58.8%; in experiment [12], 37.8%. In addition, the growth in [13] is 14.4%; in experiment [14], 27.4%; in experiment [15] it was 37.3%; in [16] it was 23.8%; in experiment [19], -39.2% (active); in experiment [17] it was 29.9%. Further, in [18], the growth is 32.6%.

Take `C[C@H](NC(=O)c1c(N)nn2cccnc12)c1cc2cccc(C#Cc3cnn(C)c3)c2c(=O)n1-c1ccccc1`: the growth in experiment [1] was 10.6%; in experiment [2], 2.38% (active); in experiment [3] it was -6.15% (active); in experiment [4], 39.3%; in experiment [5], 16.7%; in experiment [6], 18.9%. The growth in [7] was 44%; in experiment [8], 15.6%; in [9], 7.86% (active); in experiment [10] it was 45.5%; in experiment [11], 33.9%; in [12], 40.6%. Further, the growth in [13] is 10.6%; in experiment [14] it was -9.96% (active); in [15] it was 20.7%; in experiment [16], 21.3%; in [19] it was -24.3% (active); in experiment [17], 13.8%. For the same compound, the growth in [18] is -4.98% (active).
